Data from PubChem BioAssay (NCI).
The panel holds about 79,000 compounds, 15% with a hit somewhere; the sample as a whole holds those more often. No stated cut-off is given here; in the data, active means growth inhibition above about 70%; inactive means the rest.

Columns and labels:
[1] = NCI Yeast Anticancer Drug Screen. Data for the rad50 strain (AID 155);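 further: 0% = growth of vehicle-only cultures of the same strain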; details: S. cerevisiae rad50 strain growth inhibition; at 50.0 µM; active compounds read high
Procedure, shortened: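 Relative growth inhibition (compound vs vehicle) was measured in yeast with a defined repair-gene alteration.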

[2] = NCI Yeast Anticancer Drug Screen. Data for the mec2-1 strain (AID 157); details: S. cerevisiae mec2-1 strain, at 50.0 µM, active compounds read high
Procedure, shortened: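 Yeast mec2-1 mutant treated with compound. Readout: growth inhibition vs vehicle controls.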

[3] = NCI Yeast Anticancer Drug Screen. Data for the sgs1 mgt1 strain (AID 161);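 further: 0% = growth of cultures given vehicle only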; details: S. cerevisiae sgs1 mgt1 strain, at 50.0 µM, active compounds read high
Procedure, shortened: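 Genetically altered yeast, compound exposure, growth inhibition relative to vehicle.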

[4] = NCI Yeast Anticancer Drug Screen. Data for the cln2 rad14 strain (AID 165);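 further: 0% = growth equal to vehicle treated cultures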; details: S. cerevisiae cln2 rad14 strain, at 50.0 µM, active compounds read high
Procedure, shortened: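 cln2 rad14 yeast strain; compound exposure; growth inhibition read vs vehicle controls.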

[5] = NCI Yeast Anticancer Drug Screen. Data for the bub3 strain (AID 167); details: S. cerevisiae bub3 mutant strain, at 50.0 µM, active compounds read high
Procedure, shortened: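 Screening used yeast with an engineered genetic alteration affecting cell cycle control. Compound-exposed cultures were compared with vehicle cultures, and reduced growth was taken as inhibition.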

[6] = NCI Yeast Anticancer Drug Screen. Data for the mlh1 rad18 strain (AID 175); details: S. cerevisiae mlh1 rad18 strain growth inhibition; at 50.0 µM; active compounds read high
Procedure, shortened: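 Yeast w/ defined DNA-repair lesions; compound exposure; growth vs vehicle controls → % inhibition.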

Measured: growth inhibition

O=C(O)CCC(=O)OCc1ccccc1
inactive: [1] 3.15% | [2] 22.6% | [3] -22.1% | [4] -16.6% | [5] -11.2% | [6] 0.8%

CC(C)(C)OC(=O)C(C1NC2C(=O)OCC2(CO)S1)N1C(=O)c2ccccc2C1=O (stereo not drawn)
inactive: [1] 38.6% | [2] -1.65% | [3] 25.9% | [4] -6.35% | [5] -1.75% | [6] 12.5%

O=C(O)Cc1ccc(OCCCCCOc2ccc(CC(=O)O)cc2)cc1
inactive: [1] 6.05% | [2] 0.25% | [3] 20.6% | [4] -49.9% | [5] -12% | [6] 4.35%

c1ccc2c(c1)cc1n2CCc2c-1[nH]c1ccccc21
inactive: [1] 26.2% | [2] 18.6% | [3] 4.2% | [4] 18.1% | [5] 19.9% | [6] 20.9%

N#C/C(=C\C1CCCC([N+](=O)[O-])C1)C1CCC([N+](=O)[O-])CC1 (stereo not drawn)
inactive: [1] -0.55% | [2] 5.3% | [3] -7.15% | [4] -6.5% | [5] -5.05% | [6] 2.85%

CC(C)(C)OC(=O)c1cccc(Br)c1
inactive: [1] -8.1% | [2] -12.8% | [3] -4.55% | [4] 15.2% | [5] 12.8% | [6] 11.1%

CCN(CC)CC(O)c1cccc2cc(Cl)ccc12 (stereo not drawn)
inactive: [1] -3.25% | [2] -8.85% | [3] 28% | [4] -15.2% | [5] -2.55% | [6] -14%

O=C(O)C(Sc1ccccc1)c1ccccc1 (stereo not drawn)
inactive: [1] 0.8% | [2] -8.2% | [3] -0.05% | [4] -32.4% | [5] -21.9% | [6] -21.6%

COc1ccc(/C=C2/CSC/C(=C/c3ccc(OC)c(OC)c3)C2=O)cc1OC
inactive: [1] -16.2% | [2] 11.7% | [3] 6.8% | [4] -40.8% | [5] 10.2% | [6] -1.35%

Cc1cc(Cl)ccc1OCCCC(=O)NC(Cc1ccccc1)C(=O)O (stereo not drawn)
inactive: [1] 4.85% | [2] 8.95% | [3] -2.15% | [4] 27.5% | [5] -4.2% | [6] 0%

O=P1(c2ccccc2)OCC2=C(c3ccccc3)CC2=C1c1ccccc1 (stereo not drawn)
inactive: [1] 16.1% | [2] 12.2% | [3] 4.7% | [4] 10.1% | [5] -2.05% | [6] 19.9%

CCCC1(C)COC(=O)OC1
inactive: [1] 6% | [2] 6.5% | [3] 17.5% | [4] 13.9% | [5] 7.1% | [6] 19.9%

CCC(CC)C(=O)OC1CCCCC1C(C)C (stereo not drawn)
inactive: [1] 6.8% | [2] -3.5% | [3] -0.2% | [4] -13.6% | [5] 3.05% | [6] 0.35%

O=C(O)c1ccccc1C(=O)OCC1CCc2ccccc2C1 (stereo not drawn)
inactive: [1] 5.45% | [2] 26.8% | [3] 28.3% | [4] 33% | [5] 51.4% | [6] 9.2%

N#CC(=Nc1ccc2ccccc2c1)C1=C(O)c2ccccc2C1=O
inactive: [1] 15.8% | [2] -3.2% | [3] 0.2% | [4] -30.4% | [5] 10.2% | [6] 11.8%

CC(C)(C)c1ccc(Oc2nc(Oc3ccc(C(C)(C)C)cc3)nc(Oc3ccc(C(C)(C)C)cc3)n2)cc1
inactive: [1] 19.6% | [2] 10.8% | [3] 10.6% | [4] 3.8% | [5] -1.85% | [6] 11.2%

COC(=O)c1cc(NC(=O)Nc2ccc(F)c([N+](=O)[O-])c2)cc(C(=O)OC)c1
inactive: [1] 8.9% | [2] 4.85% | [3] -4.6% | [4] 7.3% | [5] -1.3% | [6] 26.8%

N=c1c2ccccc2nc2oc3ccc(Cl)cc3n12
inactive: [1] -15.4% | [2] -32.5% | [3] -6.25% | [4] -0.45% | [5] 15.6% | [6] -8.55%

CC(=O)NC1c2ccccc2Oc2c(C)cccc21 (stereo not drawn)
inactive: [1] -8.8% | [2] 0.85% | [3] 1.7% | [4] -15.9% | [5] 2.75% | [6] 2.6%

C=C1C(=O)OC2CCCC(O)C12 (stereo not drawn)
inactive: [1] 2.35% | [2] 2.45% | [3] -6.55% | [4] -39% | [5] -12.2% | [6] 1.9%

CC1(C)OC2OC(CI)C3OC(C)(C)OC3C2O1 (stereo not drawn)
inactive: [1] 5.7% | [2] 2.8% | [3] -1.75% | [4] 34.5% | [5] 12.6% | [6] -1.45%

Cc1ccc(N=NC(=O)NNc2ccc(C)cc2Br)c(Br)c1
inactive: [1] 19.4% | [2] -8.8% | [3] -3.8% | [4] 15.2% | [5] -6.5% | [6] 14.6%

O=C1CC2CCCCC2=C1O (stereo not drawn)
inactive: [1] 18.4% | [2] -11.2% | [3] 14.1% | [4] 17.9% | [5] -3.1% | [6] 13.8%

Nc1ncnc(N)c1NC(=O)c1ccc(SCc2ccccc2)cc1
inactive: [1] -7.15% | [2] 20.9% | [3] 27.5% | [4] -21.2% | [5] 22.5% | [6] 22.2%

COc1ccc(NC=O)c(C(O)CCNC(C)=O)c1 (stereo not drawn)
inactive: [1] -15.4% | [2] -10.1% | [3] -19.6% | [4] 0.45% | [5] -39.1% | [6] -34.5%

O=C1C2CN(Cc3ccccc3)CC2C(=O)N1c1ccccc1 (stereo not drawn)
inactive: [1] 1.9% | [2] 13% | [3] 9.25% | [4] -51.8% | [5] -37.7% | [6] 18.2%

CCB1OC2C(COC(C)=O)OC(OC(C)=O)C2O1 (stereo not drawn)
inactive: [1] -7.4% | [2] -9.6% | [3] -9.55% | [4] -9.25% | [5] -6.9% | [6] -10.1%

COc1ccc(C(=O)Cc2ccc3ccccc3n2)cc1
inactive: [1] -4.75% | [2] 16.7% | [3] -6.8% | [4] -24.9% | [5] -10.8% | [6] 4.45%

Cc1ccc(/[N+]([O-])=N/N2C(=O)c3ccccc3C2=O)cc1
inactive: [1] -15.4% | [2] -18.6% | [3] -10.1% | [4] -23.5% | [5] -16.6% | [6] -2.9%

O=C1[C@@H](c2ccc(Cl)cc2)[C@H]2CC=C[C@H]2N1O
inactive: [1] 8.65% | [2] -21.4% | [3] -13.8% | [4] 15.4% | [5] -13.4% | [6] -2.25%

O=C(Nc1ccccc1O)c1ccc([N+](=O)[O-])cc1
inactive: [1] 2.2% | [2] 34.4% | [3] -4.4% | [4] -15.6% | [5] 20.4% | [6] 19.1%

CCOC(=O)Cc1cc(=O)oc2cc(O)ccc12
inactive: [1] -22.9% | [2] 2.3% | [3] 4.1% | [4] 22.7% | [5] -1.8% | [6] -1.1%

O=Cc1ccc(-c2ccc([N+](=O)[O-])cc2)o1
inactive: [1] 3.7% | [2] 9% | [3] -9.5% | [4] -7.8% | [5] -0.3% | [6] 3.6%

CC(C)(C)N[P+](Cc1ccccc1)(NC(C)(C)C)c1ccccc1
inactive: [1] 33.1% | [2] 10.9% | [3] 62% | [4] -9.7% | [5] 3.65% | [6] 8.9%

NC(=O)N/N=C/c1ccc(Cl)cc1Cl
inactive: [1] -3.7% | [2] -5.55% | [3] -8.25% | [4] -1.65% | [5] 4.8% | [6] -13.6%

COC1=CC(=O)OC(c2ccccc2)(c2ccccc2)C1
inactive: [1] -3.6% | [2] -15.1% | [3] 8.8% | [4] 13% | [5] 13.6% | [6] -3.65%

Cc1cc(C)cc(OCCC(=O)O)c1
inactive: [1] -1.4% | [2] -16.6% | [3] -10.4% | [4] 21.7% | [5] 2.95% | [6] 7.1%

O=C(O)C(O)(C1CCCCC1)C1CCC2CCC3CCCC1C32 (stereo not drawn)
inactive: [1] 5.4% | [2] 9.4% | [3] 20.1% | [4] 12.7% | [5] -11.2% | [6] 14.8%
